# “And” between values parts separate entries of the source, which are not always exact repeats. Equal values may be shown once. This is part of a sample that, as a whole, favours compounds with a hit. Of some 83,000 tested, about 20% had one in any assay.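 In brief: 96-well plates, 48 h treatment, single concentration, percent growth endpoint.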 The source made the active and inactive calls. Rule for the calls: active = growth percent below 10; inactive = the rest.
# How the values were obtained:
# Assay in all cases: NCI-60 one-dose screen, 48 h (100 = growth as untreated, 0 = no growth, -100 = all killed)
# Settings in all cases: 10 µM unless noted
# [1] = tested on: SK-MEL-2 melanoma
# [2] = tested on: EKVX NSCLC
# [3] = tested on: SN12C renal
# [4] = tested on: UO-31 renal
# [5] = tested on: TK-10 renal
# [6] = tested on: ACHN renal
# [7] = tested on: CAKI-1 renal
# [8] = tested on: A498 renal
# [9] = tested on: CCRF-CEM leukemia
# [10] = tested on: MOLT-4 leukemia
# [11] = tested on: SR leukemia
# [12] = tested on: RPMI-8226 leukemia
# [13] = tested on: OVCAR-8 ovarian
# [14] = tested on: OVCAR-5 ovarian
# [15] = tested on: OVCAR-4 ovarian
# [16] = tested on: SK-OV-3 ovarian
# [17] = tested on: IGROV1 ovarian
# [18] = tested on: OVCAR-3 ovarian
# [19] = tested on: HS 578T breast
# [20] = tested on: NCI/ADR-RES ovarian
SMILES,growth [1],growth [2],growth [3],growth [4],growth [5],growth [6],growth [7],growth [8],growth [9],growth [10],growth [11],growth [12],growth [13],growth [14],growth [15],growth [16],growth [17],growth [18],growth [19],growth [20]
[2H]C([2H])([2H])Oc1cccc(/C=C/C(=O)/C=C(/C=C/c2cccc(OC([2H])([2H])[2H])c2OC([2H])([2H])[2H])OB(F)F)c1OC([2H])([2H])[2H],116% (inactive),93.6% (inactive),74% (inactive),51.5% (inactive),99.9% (inactive),51.5% (inactive),58.1% (inactive),117% (inactive),4.12% (active),15.6% (inactive),23.3% (inactive),46% (inactive),20.6% (inactive),106% (inactive),71.5% (inactive),105% (inactive),73.3% (inactive),39.2% (inactive),91.9% (inactive),50.6% (inactive)
N#C/C(=C\c1ccc(Br)cc1)n1nnc2c(F)cccc21,28.4% (inactive),30.6% (inactive),-1.81% (active),-65.9% (active),2.41% (active),-50.8% (active),-4.93% (active),-21.9% (active),2.97% (active),9.87% (active),23.1% (inactive),-20.2% (active),7.76% (active),1.16% (active),14.1% (inactive),40.7% (inactive),-24.3% (active),-51.1% (active),11% (inactive),2.56% (active)
CCOC(=O)n1cc(-c2nonc2-c2cn(C)c3ccc(OC)cc23)c2cc(F)ccc21,99.8% (inactive),73.3% (inactive),77.5% (inactive),52.1% (inactive),94.2% (inactive),60.2% (inactive),52.2% (inactive),67.5% (inactive),80.9% (inactive),80.3% (inactive),79% (inactive),74.5% (inactive),75.7% (inactive),62% (inactive),75% (inactive),81% (inactive),73.2% (inactive),87.4% (inactive),70.2% (inactive),82.2% (inactive)
Nc1nc(Cl)nc2c1ncn2C1OC(CO)C(O)C1O (stereo not given),82.9% (inactive),102% (inactive) and 110% (inactive),30.2% (inactive) and 28.3% (inactive),25.1% (inactive) and 13% (inactive),82.4% (inactive) and 87.6% (inactive),65.9% (inactive) and 61.9% (inactive),25.9% (inactive) and 41% (inactive),96.6% (inactive),0.283% (active) and -17% (active),2.75% (active) and 3.08% (active),56.8% (inactive),104% (inactive) and 96.1% (inactive),22.9% (inactive) and 29.3% (inactive),90% (inactive) and 105% (inactive),94.4% (inactive) and 87% (inactive),41.3% (inactive) and 68.1% (inactive),78.9% (inactive) and 75.1% (inactive),86.9% (inactive),108% (inactive),29.6% (inactive) and 40.2% (inactive)
CC12CCC(C(=O)CC1=O)C2(C)C (stereo not given),110% (inactive),97.5% (inactive),102% (inactive),88.3% (inactive) and 87.1% (inactive),100% (inactive) and 105% (inactive),107% (inactive) and 106% (inactive),101% (inactive) and 97% (inactive),93.2% (inactive) and 108% (inactive),103% (inactive) and 96.8% (inactive),82.6% (inactive) and 96.5% (inactive),122% (inactive) and 93% (inactive),101% (inactive) and 94.2% (inactive),103% (inactive) and 99.5% (inactive),101% (inactive) and 106% (inactive),101% (inactive),104% (inactive) and 105% (inactive),110% (inactive) and 104% (inactive),105% (inactive) and 106% (inactive),108% (inactive) and 120% (inactive),111% (inactive) and 103% (inactive)
CCOC(=O)c1cnn(CC(O)CC)c1NC(=O)NCc1ccccc1C(F)(F)F (stereo not given),87.3% (inactive),91.8% (inactive),101% (inactive),77.6% (inactive),101% (inactive),102% (inactive),77.6% (inactive),105% (inactive),84.9% (inactive),87.2% (inactive),114% (inactive),81% (inactive),102% (inactive),103% (inactive),106% (inactive),91.4% (inactive),94.9% (inactive),107% (inactive),109% (inactive),95.4% (inactive)
COc1ccc(C(=O)c2ccc(OC)c(OC)c2OC)cc1,17.6% (inactive) and 57.5% (inactive),48.1% (inactive) and 39% (inactive),56.1% (inactive) and 43.4% (inactive),41.8% (inactive) and 24.1% (inactive),34.4% (inactive) and 54.2% (inactive),42.5% (inactive) and 53.8% (inactive),14.4% (inactive) and 21% (inactive),4.87% (active) and -9.47% (active),37.3% (inactive),41.5% (inactive) and 36.8% (inactive),43.5% (inactive) and 8.36% (active),35.3% (inactive) and 27.4% (inactive),41.8% (inactive) and 47.4% (inactive),83.1% (inactive) and 49.9% (inactive),82.8% (inactive) and 42.8% (inactive),18% (inactive) and 3.38% (active),25.7% (inactive) and 11.9% (inactive),-22.8% (active) and -39.4% (active),-9.55% (active) and -14.2% (active),18.5% (inactive) and -13.9% (active)
COc1cccc(NC(=O)c2sc3nc(C)c(C(O)c4ccccc4)cc3c2N)c1 (stereo not given),37.8% (inactive),47.7% (inactive),18.5% (inactive),48% (inactive),50.8% (inactive),30.9% (inactive),35.1% (inactive),-0.498% (active),14.3% (inactive),11.8% (inactive),6.69% (active),13.8% (inactive),8.45% (active),47.5% (inactive),70.3% (inactive),12.5% (inactive),25.7% (inactive),-10.4% (active),14.6% (inactive),7.31% (active)
COc1cc(CNC(=O)CCCC/C=C/C(C)C)ccc1O,93.3% (inactive) and 108% (inactive),103% (inactive) and 97.3% (inactive),92.4% (inactive) and 91.9% (inactive),57.7% (inactive) and 59% (inactive),200% (inactive) and 103% (inactive),99.7% (inactive),92.1% (inactive) and 82.2% (inactive),112% (inactive) and 113% (inactive),55.8% (inactive) and 58.3% (inactive),84.2% (inactive) and 73.4% (inactive),91.7% (inactive) and 99% (inactive),100% (inactive) and 94.7% (inactive),109% (inactive),92.7% (inactive),93.3% (inactive) and 104% (inactive),117% (inactive) and 105% (inactive),96.8% (inactive) and 88.2% (inactive),84.5% (inactive) and 119% (inactive),91.5% (inactive) and 111% (inactive),113% (inactive) and 97.5% (inactive)
COc1ccc2c(c1)CCNC21C(=O)Nc2c(Br)cc(Br)cc21 (stereo not given),106% (inactive),78.7% (inactive),92.5% (inactive),62.1% (inactive),106% (inactive),93.7% (inactive),82.8% (inactive),67% (inactive),113% (inactive),95.9% (inactive),96.4% (inactive),106% (inactive),101% (inactive),91.3% (inactive),95.2% (inactive),84.2% (inactive),82.4% (inactive),101% (inactive),94.8% (inactive),104% (inactive)
[2H]C([2H])([2H])Oc1cc(F)ccc1/C=C/C(=O)/C=C(/C=C/c1ccc(F)cc1OC([2H])([2H])[2H])OB(F)F,48% (inactive),76.6% (inactive),42.6% (inactive),49.5% (inactive),43.6% (inactive),14.8% (inactive),18.2% (inactive),89% (inactive),2.38% (active),1.25% (active),41.7% (inactive),3.53% (active),4.99% (active),104% (inactive),17.5% (inactive),101% (inactive),12% (inactive),10.5% (inactive),46.3% (inactive),1.89% (active)
COc1ccc2c(O)c(/C=C3\N=Nc4nc(C)ccc43)oc2c1CC1CCNCC1,95.5% (inactive),63.4% (inactive),60.3% (inactive),70.6% (inactive),79.1% (inactive),69.2% (inactive),83.1% (inactive),44.7% (inactive),63.3% (inactive),48.1% (inactive),-27.5% (active),96.7% (inactive),68.4% (inactive),65% (inactive),74.2% (inactive),80.8% (inactive),60.8% (inactive),83.8% (inactive),57.9% (inactive),104% (inactive)
CC1(C)C(N)=Nc2cc(OCCCCN3Cc4ccccc4C3)c(OCC3CC3)cc21,110% (inactive),78.6% (inactive),81.9% (inactive),60.5% (inactive),86.9% (inactive),87.8% (inactive),56.3% (inactive),109% (inactive),99.4% (inactive),101% (inactive),93.4% (inactive),100% (inactive),76.2% (inactive),80.3% (inactive),82.6% (inactive),89% (inactive),79.4% (inactive),78% (inactive),88.3% (inactive),92.6% (inactive)
